Assay results taken from PubChem BioAssay.
Active and inactive are the calls of the source.

Assays:
[1] = test system: Plasmodium falciparum Sir2 (PF13_0152, Sir2A); test: Plasmodium falciparum Sir2A binding compounds – biochemical, small-molecule microarray, 635 nm fluorescence, primary screen (AID 1098); settings: fluorescence 635 nm, higher = more signal;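 further: score merges spot fluorescence intensity with its signal-to-noise ratio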
[2] = probe aDKK1 binding to arrayed compounds – biochemical, biotinylated probe, 635/667 nm fluorescence, primary screen (AID 1099); settings: small-molecule microarray, higher = more signal;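 further: score merges 667nm spot fluorescence with signal to noise across triplicate slides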
[3] = probe aCHRDL2 binding to arrayed compounds – biochemical, biotinylated probe, 635/667 nm fluorescence, primary screen (AID 1100); settings: small-molecule microarray, higher = more signal
[4] = change in splice reporter luminescence, either direction, cell-based, HEK293, spliceosome inhibition project, primary screen (AID 1101); settings: HEK293 splicing luciferase reporter, 24 h, higher = more signal, called active from +8 up or from −8 down;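 further: HEK293 cells carrying a splicing-competent luciferase reporter gene; test concentration not given here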
[5] = target: Fibroblast growth factor 10 (Homo sapiens) (UniProt O15520); test: compounds binding fibroblast growth factor 10 – biochemical, small-molecule microarray, 635 nm fluorescence, primary screen (AID 1102); settings: FGF10 binding, fluorescence 635 nm, higher = more signal
Sequence of Fibroblast growth factor 10 (Homo sapiens) (O15520 whole entry, looked up): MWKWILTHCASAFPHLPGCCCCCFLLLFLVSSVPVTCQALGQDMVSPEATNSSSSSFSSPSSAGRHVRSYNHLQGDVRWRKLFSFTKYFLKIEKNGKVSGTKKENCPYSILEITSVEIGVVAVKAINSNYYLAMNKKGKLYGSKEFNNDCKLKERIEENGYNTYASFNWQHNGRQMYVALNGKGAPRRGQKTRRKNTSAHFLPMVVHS

[6] = test system: glycogen synthase kinase-3 (GSK3A per assay name; protocol says GSK3B); test: compounds binding glycogen synthase kinase-3 – biochemical, small-molecule microarray, 635 nm fluorescence, GSK3A, primary screen (AID 1103); settings: fluorescence 635 nm, higher = more signal; further: the record names both GSK3A and GSK3B
[7] = target: Epidermal growth factor receptor (Homo sapiens) (UniProt P00533); test: compounds binding epidermal growth factor receptor – biochemical, small-molecule microarray, 635 nm fluorescence, primary screen (AID 1104); settings: EGFR binding, higher = more signal;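 further: score merges 667 nm emission intensity with spot signal to noise over triplicate slides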
Sequence of Epidermal growth factor receptor (Homo sapiens) (P00533 whole entry, looked up): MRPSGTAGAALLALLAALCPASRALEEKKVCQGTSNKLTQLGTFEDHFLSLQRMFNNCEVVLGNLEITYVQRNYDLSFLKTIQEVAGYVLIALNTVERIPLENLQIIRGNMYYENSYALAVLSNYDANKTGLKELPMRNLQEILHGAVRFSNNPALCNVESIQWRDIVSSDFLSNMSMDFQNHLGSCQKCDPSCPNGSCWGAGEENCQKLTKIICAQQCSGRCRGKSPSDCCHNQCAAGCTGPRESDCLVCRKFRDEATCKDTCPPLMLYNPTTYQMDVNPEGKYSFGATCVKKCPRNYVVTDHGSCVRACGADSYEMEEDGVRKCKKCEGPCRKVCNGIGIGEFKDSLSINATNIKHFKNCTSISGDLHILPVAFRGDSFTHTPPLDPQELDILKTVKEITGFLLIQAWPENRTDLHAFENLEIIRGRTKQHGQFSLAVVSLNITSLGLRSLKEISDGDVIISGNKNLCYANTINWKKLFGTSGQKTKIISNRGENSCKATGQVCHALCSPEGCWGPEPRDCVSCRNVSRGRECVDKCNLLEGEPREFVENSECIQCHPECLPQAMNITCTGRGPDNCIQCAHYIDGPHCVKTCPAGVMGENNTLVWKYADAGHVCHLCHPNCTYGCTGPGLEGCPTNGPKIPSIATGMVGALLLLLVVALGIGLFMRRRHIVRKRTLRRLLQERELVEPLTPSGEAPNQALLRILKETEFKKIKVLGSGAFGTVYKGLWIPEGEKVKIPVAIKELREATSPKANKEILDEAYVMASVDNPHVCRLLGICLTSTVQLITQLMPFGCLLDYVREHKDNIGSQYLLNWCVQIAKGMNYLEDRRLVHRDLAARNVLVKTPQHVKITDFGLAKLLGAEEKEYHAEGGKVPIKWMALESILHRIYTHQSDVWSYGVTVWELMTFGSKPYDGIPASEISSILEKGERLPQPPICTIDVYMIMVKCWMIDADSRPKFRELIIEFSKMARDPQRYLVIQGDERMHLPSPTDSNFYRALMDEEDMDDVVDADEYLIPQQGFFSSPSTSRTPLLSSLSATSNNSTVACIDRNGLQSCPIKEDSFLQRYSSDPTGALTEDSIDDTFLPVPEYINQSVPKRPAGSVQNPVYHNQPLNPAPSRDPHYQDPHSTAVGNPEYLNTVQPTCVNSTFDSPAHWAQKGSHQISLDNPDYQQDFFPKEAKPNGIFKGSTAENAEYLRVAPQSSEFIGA

[8] = target: Follistatin-related protein 3 (Homo sapiens) (UniProt O95633); test: compounds binding follistatin-related protein 3 – biochemical, small-molecule microarray, 635 nm fluorescence, primary screen (AID 1105); settings: FSTL3 binding, higher = more signal;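 further: score merges emission near 667 nm and signal to noise per printed spot across three slides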
Sequence of Follistatin-related protein 3 (Homo sapiens) (O95633 whole entry, looked up): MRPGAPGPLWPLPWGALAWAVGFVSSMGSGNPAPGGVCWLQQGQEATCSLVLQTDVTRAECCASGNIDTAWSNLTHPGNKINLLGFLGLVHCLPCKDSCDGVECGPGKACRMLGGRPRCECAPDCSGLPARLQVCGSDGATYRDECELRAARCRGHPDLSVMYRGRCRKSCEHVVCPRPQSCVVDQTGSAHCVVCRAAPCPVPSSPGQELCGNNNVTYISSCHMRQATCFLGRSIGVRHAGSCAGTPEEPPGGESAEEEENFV

[9] = target: Dickkopf-related protein 1 (Homo sapiens) (UniProt O94907); test: small molecules binding DKK1 protein – biochemical, small-molecule microarray, 635 nm fluorescence scan, primary screen (AID 1106); settings: higher = more signal;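 further: score merges emission near 667 nm with signal to noise over three replicate slides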
Sequence of Dickkopf-related protein 1 (Homo sapiens) (O94907 whole entry, looked up): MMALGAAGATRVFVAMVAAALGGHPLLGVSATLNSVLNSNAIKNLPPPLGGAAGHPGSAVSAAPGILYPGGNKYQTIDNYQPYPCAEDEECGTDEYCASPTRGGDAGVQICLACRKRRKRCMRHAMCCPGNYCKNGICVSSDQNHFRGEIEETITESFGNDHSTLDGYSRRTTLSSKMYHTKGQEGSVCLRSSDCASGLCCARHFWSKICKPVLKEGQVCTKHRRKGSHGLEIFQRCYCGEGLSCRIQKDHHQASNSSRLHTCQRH

[10] = test system: Inhibin beta A chain (activin A); test: small molecules binding activin A – biochemical, small-molecule microarray, 635 nm fluorescence scan, primary screen (AID 1107); settings: INHBA, higher = more signal;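 further: mouse activin A protein probed at 4.33 µg/mL on printed slides; score merges bound-protein fluorescence near 667 nm with spot signal-to-noise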
[11] = test system: Human papillomavirus type 1a protein E7 (residues 44-93); test: small molecules binding HPV E7 44-93 – biochemical, small-molecule microarray, residues 44-93, 635 nm fluorescence, primary screen (AID 1108); settings: fluorescence 635 nm, higher = more signal;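 further: E7 fragment applied at 1 µg/mL in TBST for 1 h at 4 C; score combines spot fluorescence with its signal to noise ratio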
[12] = hepatitis C replication reporter changes, two-sided – Huh7 cells, luciferase reporter, HCV replication inhibitor project, primary screen (AID 1109); settings: Huh7 HCV replicon luciferase reporter, 48 h; higher = more signal;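 further: huh7 hepatoma cells harbouring a luciferase neomycin HCV replicon reporter; luciferase luminescence as measure of HCV replicon replication; test concentration not given here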
[13] = target: Left-right determination factor 2 (Homo sapiens) (UniProt O00292); test: small molecules binding LEFTY2 protein – biochemical, small-molecule microarray, 635 nm fluorescence scan, primary screen (AID 1110); settings: higher = more signal
Sequence of Left-right determination factor 2 (Homo sapiens) (O00292 whole entry, looked up): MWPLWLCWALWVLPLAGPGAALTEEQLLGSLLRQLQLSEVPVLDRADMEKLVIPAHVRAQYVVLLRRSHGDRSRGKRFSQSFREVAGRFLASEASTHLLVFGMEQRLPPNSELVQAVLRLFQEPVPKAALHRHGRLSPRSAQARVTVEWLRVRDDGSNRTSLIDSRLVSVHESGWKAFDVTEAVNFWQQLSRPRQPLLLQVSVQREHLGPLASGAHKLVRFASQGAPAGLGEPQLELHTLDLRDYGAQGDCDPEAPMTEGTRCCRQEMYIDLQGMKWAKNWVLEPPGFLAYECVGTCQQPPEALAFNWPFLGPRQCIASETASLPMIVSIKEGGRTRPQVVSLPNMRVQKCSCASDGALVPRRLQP

[14] = target: Calmodulin-1 (Homo sapiens) (UniProt P0DP23); test: small molecules binding calmodulin-1 with EGTA – biochemical, small-molecule microarray, Cy5-labelled CALM1, profiling panel (AID 1111); settings: Cy5-CALM1 binding fluorescence, higher = more signal;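 further: labelled calmodulin applied in Tris saline Tween buffer holding calcium plus EGTA and DTT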
[15] = target: Calmodulin-1 (Homo sapiens) (UniProt P0DP23); test: small molecules binding Ca-loaded calmodulin-1 – biochemical, small-molecule microarray, Cy5-labelled CALM1, plus calcium, artefact control for SMM control-protein annotation, profiling panel (AID 1112); settings: Cy5-CALM1 binding fluorescence, higher = more signal;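 further: score merges spot fluorescence with signal to noise from triplicate slides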
[16] = probe aWnt5a binding to arrayed compounds – biochemical, biotinylated probe, 635/667 nm fluorescence, primary screen (AID 1113); settings: small-molecule microarray, higher = more signal;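 further: score merges 667 nm fluorescence intensity with signal-to-noise per printed feature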
[17] = probe aShh binding to arrayed compounds – biochemical, biotinylated probe, 635/667 nm fluorescence, primary screen (AID 1114); settings: small-molecule microarray, higher = more signal;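 further: probe is biotin-labelled aShh protein from a stem cell growth factor screen; measures binding of labelled protein to compounds printed on the slide; score merges feature fluorescence at 667 nm with signal-to-noise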
[18] = probe aNog binding to arrayed compounds – biochemical, biotinylated probe, 635/667 nm fluorescence, primary screen (AID 1115); settings: small-molecule microarray, higher = more signal;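 further: probe is biotinylated aNog protein used at 0.15 µg/mL for 1 h at 4 C; z-score combines 667 nm fluorescence of each spot with its signal to noise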
[19] = target: Torsin-1A-interacting protein 1 (Homo sapiens) (UniProt Q5JTV8); test: compound microarray binding of lysate hLAP1 – cell lysate, small-molecule microarray, COS7 lysate, 635/667 nm fluorescence, primary screen (AID 1116); settings: 635 nm fluorescence, higher = more signal
Sequence of Torsin-1A-interacting protein 1 (Homo sapiens) (Q5JTV8 whole entry, looked up): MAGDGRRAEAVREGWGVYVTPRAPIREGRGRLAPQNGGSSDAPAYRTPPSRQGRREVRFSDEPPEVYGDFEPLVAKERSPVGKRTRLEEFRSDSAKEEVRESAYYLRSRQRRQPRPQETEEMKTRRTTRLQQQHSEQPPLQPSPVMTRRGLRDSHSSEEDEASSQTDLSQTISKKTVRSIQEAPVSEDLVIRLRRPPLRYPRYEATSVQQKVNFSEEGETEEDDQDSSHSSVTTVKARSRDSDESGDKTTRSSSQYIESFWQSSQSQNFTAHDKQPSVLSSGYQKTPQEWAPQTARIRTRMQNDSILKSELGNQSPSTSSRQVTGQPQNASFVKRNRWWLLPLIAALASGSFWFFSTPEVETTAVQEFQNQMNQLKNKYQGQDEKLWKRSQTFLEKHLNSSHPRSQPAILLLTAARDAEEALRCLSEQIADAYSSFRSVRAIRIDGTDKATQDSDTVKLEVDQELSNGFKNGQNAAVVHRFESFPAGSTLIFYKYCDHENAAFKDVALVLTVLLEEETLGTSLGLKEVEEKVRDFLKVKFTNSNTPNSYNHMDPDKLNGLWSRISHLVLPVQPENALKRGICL

[20] = target: Alpha-bungarotoxin (Bungarus multicinctus) (UniProt P60615); test: compounds binding labelled alpha-BTX control protein – biochemical, small-molecule microarray, Alexa647 label, 635/667 nm fluorescence, artefact control for SMM control protein annotation, profiling panel (AID 1117); settings: alpha-BTX-A647 binding fluorescence, higher = more signal
Sequence of Alpha-bungarotoxin (Bungarus multicinctus) (P60615 whole entry, looked up): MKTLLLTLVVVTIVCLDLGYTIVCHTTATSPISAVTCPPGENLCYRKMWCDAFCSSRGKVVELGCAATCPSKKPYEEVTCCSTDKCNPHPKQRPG

Row | SMILES | composite z-score [1] | composite z-score [2] | composite z-score [3] | z-score [4] | composite z-score [5] | composite z-score [6] | composite z-score [7] | composite z-score [8] | composite z-score [9] | composite z-score [10] | composite z-score [11] | z-score [12] | composite z-score [13] | composite z-score [14] | composite z-score [15] | composite z-score [16] | composite z-score [17] | composite z-score [18] | composite z-score [19] | composite z-score [20]
1 | COc1cc2c(cc1O)C(c1ccc(CN3CCCC3)cc1)N(Cc1sc3ccccc3c1Cl)CC2 (stereo not given) | 1.41 | 0.0829 | 0.234 | -0.478 (inactive) | 0.514 | -0.111 | 0.521 | 0.988 | 1.12 | 1.35 | 0.573 | -2.57 | 0.82 | 0.26 | -0.935 | -0.0036 | -0.0626 | 0.151 | 0.0494 | 0.518
2 | COCCOC(=O)N1C(=O)[C@@]2(c3ccccc31)[C@H](c1ccc(O)cc1)N1[C@H](c3ccccc3)[C@H](c3ccccc3)OC(=O)[C@H]1[C@@H]2C(N)=O | 0.394 | -0.374 | 0.679 | 0.435 (inactive) | -0.422 | -1.11 | -0.608 | -0.821 | -1.17 | -0.249 | -1.11 | -0.823 | -0.827 | -0.284 | -0.0872 | -0.0256 | 0.0899 | -0.346 | -0.571 | -0.448
3 | C=CCN1C(=O)[C@]2(COC(c3ccc(OCCCO)cc3)=N2)Cc2ccccc21 | 1.31 | 0.16 | 0.946 | -0.556 (inactive) | 0.261 | 0.678 | 0.145 | 0.232 | -0.169 | 1.13 | 1.17 | -0.347 | -0.352 | -0.0567 | 0.0613 | 0.227 | 0.0253 | 0.795 | 2.59 | 1.48
